Entries with a potency or affinity are not part of this list. Records with an inconclusive call do not appear. Calls of active or inactive are those of the source. Unless noted, no rule for the calls is given here.
What was measured:
[1] = cytotoxicity in PAX8-dependent RMG-1 cells, dose response, cell-based, cherry-pick (AID 687029;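 active = signal drop whose fitted half-maximal concentration is at most twice the top valid dose, in every test run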;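 also: cells exposed to compound for 96 hours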)
[2] = inhibitors of CMV-promoter luciferase reporter, dose response, counter-screen for Pax8 inhibitor project, cell-based, HEK293, luminescence, dry powder (AID 743020;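 active = signal-lowering compounds whose fitted half-maximal concentration is at or below twice the top tested dose in every run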;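 also: HEK293 cells stably expressing the CMV luciferase reporter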)
[3] = non-specific cell cytotoxicity, dose response, cytotoxicity control for PAX8 inhibitor project, plate reader, dry powder samples (AID 743021)
[4] = IGROV1 ovarian cancer cell cytotoxicity, dose response, PAX8 inhibitor project, plate reader, dry powder samples (AID 743043);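 also: more negative means fewer viable cells or more cytotoxicity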
[5] = NIH:OVCAR-3 ovarian cancer cell cytotoxicity, dose response, PAX8 inhibitor project, plate reader, dry powder samples (AID 743044); settings: max activity: at 35 µM, active compounds read low unless noted
[6] = IOSE-T80 ovarian epithelial cell cytotoxicity, dose response, cytotoxicity control for PAX8 inhibitor project, plate reader, dry powder samples (AID 743045);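 also: 0% = neutral control median and -100% = positive control median; more negative values mean more cell killing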
[7] = A2780 ovarian cancer cell cytotoxicity, dose response, cytotoxicity control, plate reader, dry powder samples (AID 743046);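 also: 0% = neutral control wells and -100% = cytotoxic reference compound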
[8] = cytotoxicity in OVCAR8 ovarian cancer cells, dose response, PAX8 project, cell-based, plate reader, dry powder samples (AID 743197)
[9] = A549 cell cytotoxicity, dose response, cytotoxicity control, plate reader, cherry-pick, antagonist series (AID 743412);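 also: 0% = neutral control wells and -100% = positive control wells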
[10] = HepG2 cell cytotoxicity, dose response, cytotoxicity control, plate reader, cherry-pick, antagonist series (AID 743416);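 also: 0% = neutral control wells and -100% = positive control wells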
[11] = target: Melanocortin receptor 4 (Homo sapiens) (UniProt P32245); assay: MC4R antagonists, dose response, counter-screen for LGR2 antagonist project, cell-based, plate reader, cherry pick (AID 743444)

Measured: max activity

C[C@H](CO)N1C[C@H](C)[C@@H](CN(C)CC2CCCCC2)Oc2c(NC(=O)CCCCCC(=O)Nc3ccccc3N)cccc2C1=O
inactive: [1] | [2] | [3] | [4] | [5] 16% [at 1 µM, active compounds read low] | [6] | [7]

COc1ccc(CN(C)C[C@H]2OCCCC[C@H](C)Oc3ccc(NC(=O)Nc4ccc(C(F)(F)F)cc4)cc3C(=O)N([C@H](C)CO)C[C@@H]2C)cc1
inactive: [1] | [2] | [3] | [4] | [5] -28.6% [at 8 µM, active compounds read low] | [6] | [7] | [8]

C[C@@H]1CN([C@@H](C)CO)C(=O)c2cc(NC(=O)Nc3ccc(C(F)(F)F)cc3)ccc2O[C@@H](C)CCCCO[C@@H]1CN(C)CC1CCCCC1
inactive: [1] | [2] | [3] | [4] | [5] 15.9% | [6] | [7] | [8]

Cn1nnnc1Sc1ncnc2scc(-c3ccc(Br)cc3)c12
inactive: [1] | [2] | [3]

C[C@@H]1CN([C@H](C)CO)C(=O)c2cc(NC(=O)Nc3ccc(C(F)(F)F)cc3)ccc2O[C@@H](C)CCCCO[C@H]1CN(C)Cc1ccccc1
inactive: [1] | [2] | [3] | [4] | [5] 12% [at 30 µM, active compounds read low] | [6] | [7] | [8]

O=S(=O)(c1ccccc1)N1CCCCN2[C@H](CO)[C@H](c3ccc(-c4ccccc4F)cc3)[C@H]2C1
inactive: [1] | [2] | [3] | [4] | [5] -5.95% | [6] | [7]

COc1cccc(S(=O)(=O)N(C)C[C@@H]2OCc3ccccc3-c3c(n(C)c4ccccc34)C(=O)N([C@H](C)CO)C[C@@H]2C)c1
inactive: [1] | [2] | [3] | [4] | [5] -14.8% | [6]

O=C(NC(Nc1nc2ccc([N+](=O)[O-])cc2s1)(C(F)(F)F)C(F)(F)F)c1cccnc1
inactive: [1] | [2] | [3]

Cc1ccc(S(=O)(=O)Nc2ccc3c(c2)C(=O)N([C@H](C)CO)C[C@@H](C)[C@H](CN(C)Cc2ccc(C(F)(F)F)cc2)OCCCC[C@@H](C)O3)cc1
inactive: [1] | [2] | [3] | [4] | [5] 6.08% [at 0.5 µM, active compounds read low] | [6] | [7] | [8]

CCOc1ccc2c(c1)C(C)=CC(C)(C)N2S(=O)(=O)c1ccc(NC(C)=O)cc1
inactive: [1] | [2] | [3]

Cc1ccc(S(=O)(=O)N(C)C[C@@H]2Oc3cc(C#Cc4ccncc4)ccc3S(=O)(=O)N([C@H](C)CO)C[C@H]2C)cc1
inactive: [1] | [2] | [3] | [4] | [6] | [7]

Cc1ccc2cccc(NS(=O)(=O)c3ccccc3)c2n1
inactive: [1] | [2] | [3] | [5]

Cc1cc(C)c2sc(NNC(=O)c3ccc(S(=O)(=O)N4CCc5ccccc5C4)cc3)nc2c1
inactive: [1] | [2] | [3] | [6]

Cc1cc(NC(=O)CCCS(=O)(=O)c2nc(-c3cccs3)cc(C(F)(F)F)n2)no1
inactive: [1] | [2] | [3] | [6]

COc1cccc(S(=O)(=O)N2C[C@@H]3N[C@H](C2)C3c2ccc(/C=C/c3ccccc3)cc2)c1 (stereo partly specified)
inactive: [1] | [2] | [7]

COc1ccc(CN(C)C[C@H]2OCCCC[C@@H](C)Oc3ccc(NC(=O)Nc4ccc(F)cc4)cc3C(=O)N([C@@H](C)CO)C[C@@H]2C)cc1
inactive: [1] | [2] | [4] | [6]

COc1ccc(-c2cnc3c(NC=O)cc(-c4ccccc4OC)cn23)cc1OC
inactive: [1] | [3]

Cc1nc(SCC(=O)Nc2nc3ccccc3s2)c(C#N)c(C)c1C
inactive: [1] | [2] | [3] | [9]

COc1ccc(S(=O)(=O)N(C)C[C@H]2OCCCC[C@H](C)Oc3ccc(NS(=O)(=O)c4ccc(F)cc4)cc3C(=O)N([C@@H](C)CO)C[C@@H]2C)cc1
inactive: [1] | [2] | [4] | [6] | [7]

C[C@H]1CCCCO[C@H](CN(C)C(=O)C2CCCCC2)[C@@H](C)CN([C@@H](C)CO)C(=O)c2cc(NC(=O)Nc3ccc(F)cc3)ccc2O1
inactive: [1] | [2] | [3] | [5] -23.8% | [6] | [7] | [8]

CN(C)CCN(C(=O)/C=C/c1cccs1)c1nc2c(F)cc(F)cc2s1
inactive: [1] | [2] | [3] | [6] | [7]

COc1cc(/C=C2\SC(=S)N(CCC(=O)N3CCCCC3)C2=O)cc(OC)c1OC
inactive: [1] | [2] | [3] | [6]

C[C@H]1CN([C@@H](C)CO)C(=O)Cc2cc(NC(=O)C3CC3)ccc2O[C@@H]1CN(C)Cc1ccc(-c2ccccc2)cc1
inactive: [1] | [2] | [3] | [4] | [6]

Cc1ccc(-c2csc(NC3OC(=O)c4ccccc43)n2)cc1 (stereo unspecified)
inactive: [1] | [2] | [3] | [4] | [7]

C[C@@H]1CN([C@H](C)CO)C(=O)c2cc(NC(=O)Nc3ccc(C(F)(F)F)cc3)ccc2O[C@@H](C)CCCCO[C@@H]1CN(C)C(=O)c1ccccc1
inactive: [1] | [2] | [3] | [4] | [6] | [7]

COc1ccc(S(=O)(=O)Nc2ccc3c(c2)C(=O)N([C@H](C)CO)C[C@H](C)[C@H](CN(C)Cc2ccc(C(F)(F)F)cc2)OCCCC[C@H](C)O3)cc1
inactive: [1] | [2] | [3] | [4] | [7]

C[C@@H]1CN([C@H](C)CO)C(=O)c2cc(NC(=O)NC3CCCCC3)ccc2O[C@@H](C)CCCCO[C@H]1CN(C)Cc1ccc(C(F)(F)F)cc1
inactive: [1] | [2] | [3] | [6]

COc1ccccc1C#Cc1ccc2c(c1)O[C@H](CN(C)Cc1cccnc1)[C@H](C)CN([C@@H](C)CO)S2(=O)=O
inactive: [1] | [2] | [3] | [4] | [6] | [7]

Cc1ccc(S(=O)(=O)N(C)C[C@@H]2Oc3cc(C#Cc4ccncc4)ccc3S(=O)(=O)N([C@H](C)CO)C[C@@H]2C)cc1
not listed: [5] | [9] | [10] | [11]
inactive: all other assays above

C[C@H](CO)N1C[C@H](C)[C@@H](CN(C)Cc2ccc(Cl)c(Cl)c2)Oc2ccc(NS(=O)(=O)c3ccccc3)cc2CC1=O
inactive: [1] | [2] | [3] | [4] | [6] | [7]

Cc1ccc(S(=O)(=O)Nc2ccc3c(c2)nc(CCN2CCCC2)n3C)cc1
inactive: [1] | [2] | [3] | [4] | [6] | [7]

O=C(NCCc1ccccc1)c1ccc2c(c1)OCCCO2
inactive: [1] | [2] | [3] | [5] | [7]

Cc1ccc(S(=O)(=O)Nc2ccc3c(c2)CC(=O)N([C@@H](C)CO)C[C@H](C)[C@@H](CN(C)C(=O)Nc2ccc(C(F)(F)F)cc2)O3)cc1
inactive: [1] | [2] | [4] | [5] 7.6% [at 2.1 µM, active compounds read low] | [6] | [7] | [8]

C[C@@H]1CN([C@H](C)CO)C(=O)c2cc(NC(=O)Nc3ccccc3)ccc2O[C@@H](C)CCCCO[C@@H]1CN(C)Cc1ccc(C(F)(F)F)cc1
inactive: [1] | [2] | [3] | [6] | [7]

O=C1/C(=C/c2ccccc2F)SC(=S)N1CC(=O)N1CCCCC1c1cccnc1 (stereo unspecified)
inactive: [1] | [2] | [3] | [4] | [7]

C[C@H](CO)N1C[C@H](C)[C@@H](CN(C)C(=O)C2CCCCC2)OCCCC[C@H](C)Oc2ccc(NS(=O)(=O)c3ccc(Cl)cc3)cc2C1=O
not listed: [5] | [9] | [10] | [11]
inactive: all other assays above

O=C(Cn1ncc(Cl)c(Cl)c1=O)N1CCN(S(=O)(=O)c2ccc3ccccc3c2)CC1
inactive: [1] | [3]

CC(C)CC#Cc1ccc2c(c1)O[C@H](CN(C)Cc1ccc(C(=O)O)cc1)[C@@H](C)CN([C@H](C)CO)S2(=O)=O
inactive: [1] | [2] | [4] | [6] | [7] | [8]

O=S(=O)(c1ccccc1F)N1CC[C@@H]2[C@H]1c1cc(-c3cccc(F)c3)ccc1N[C@@H]2CO
inactive: [1] | [2] | [6] | [7]

Cc1ccc(S(=O)(=O)Nc2ccc3c(c2)C(=O)N([C@@H](C)CO)C[C@@H](C)[C@H](CN(C)Cc2ccc(C(F)(F)F)cc2)OCCCC[C@H](C)O3)cc1
inactive: [1] | [2] | [3] | [4] | [6] | [7]

CC(=O)Nc1ccc(S(=O)(=O)c2ccnc3cc(Cl)ccc23)cc1
inactive: [1] | [2] | [3] | [10] | [11]

O=C(NC(Nc1nc2ccc([N+](=O)[O-])cc2s1)(C(F)(F)F)C(F)(F)F)c1ccccc1Cl
inactive: [1] | [3]

C[C@@H]1CCCCO[C@H](CN(C)Cc2ccc(C(F)(F)F)cc2)[C@H](C)CN([C@@H](C)CO)C(=O)c2cc(NS(=O)(=O)c3ccc(F)cc3)ccc2O1
inactive: [1] | [2] | [3] | [6]

O=C(Nc1ccc(F)cc1)N1CCCCN2[C@@H](CO)[C@@H](c3ccc(C#Cc4ccccc4)cc3)[C@@H]2C1
inactive: [1] | [2] | [3] | [7] | [8]

— PubChem BioAssay
